From the supplement of paper PMC11732987, “Enantioselective OTUD7B fragment discovery through chemoproteomics screening and high-throughput optimisation” (Communications Chemistry, 2025)

Experiments:
Assay in all cases: log2 ratio of Biotin-Ahx-Ub-VS probe labelling (fragment/DMSO); higher = less target engagement (more negative = stronger competition), active = hit call of the paper (q ≤ 0.05, log2 ratio ≤ -1)
Details in all cases: compound concentration: 200 uM; treatment time: 3 h
USP19 = target: T1, USP19 (UniProt O94966)
T1 sequence (whole entry): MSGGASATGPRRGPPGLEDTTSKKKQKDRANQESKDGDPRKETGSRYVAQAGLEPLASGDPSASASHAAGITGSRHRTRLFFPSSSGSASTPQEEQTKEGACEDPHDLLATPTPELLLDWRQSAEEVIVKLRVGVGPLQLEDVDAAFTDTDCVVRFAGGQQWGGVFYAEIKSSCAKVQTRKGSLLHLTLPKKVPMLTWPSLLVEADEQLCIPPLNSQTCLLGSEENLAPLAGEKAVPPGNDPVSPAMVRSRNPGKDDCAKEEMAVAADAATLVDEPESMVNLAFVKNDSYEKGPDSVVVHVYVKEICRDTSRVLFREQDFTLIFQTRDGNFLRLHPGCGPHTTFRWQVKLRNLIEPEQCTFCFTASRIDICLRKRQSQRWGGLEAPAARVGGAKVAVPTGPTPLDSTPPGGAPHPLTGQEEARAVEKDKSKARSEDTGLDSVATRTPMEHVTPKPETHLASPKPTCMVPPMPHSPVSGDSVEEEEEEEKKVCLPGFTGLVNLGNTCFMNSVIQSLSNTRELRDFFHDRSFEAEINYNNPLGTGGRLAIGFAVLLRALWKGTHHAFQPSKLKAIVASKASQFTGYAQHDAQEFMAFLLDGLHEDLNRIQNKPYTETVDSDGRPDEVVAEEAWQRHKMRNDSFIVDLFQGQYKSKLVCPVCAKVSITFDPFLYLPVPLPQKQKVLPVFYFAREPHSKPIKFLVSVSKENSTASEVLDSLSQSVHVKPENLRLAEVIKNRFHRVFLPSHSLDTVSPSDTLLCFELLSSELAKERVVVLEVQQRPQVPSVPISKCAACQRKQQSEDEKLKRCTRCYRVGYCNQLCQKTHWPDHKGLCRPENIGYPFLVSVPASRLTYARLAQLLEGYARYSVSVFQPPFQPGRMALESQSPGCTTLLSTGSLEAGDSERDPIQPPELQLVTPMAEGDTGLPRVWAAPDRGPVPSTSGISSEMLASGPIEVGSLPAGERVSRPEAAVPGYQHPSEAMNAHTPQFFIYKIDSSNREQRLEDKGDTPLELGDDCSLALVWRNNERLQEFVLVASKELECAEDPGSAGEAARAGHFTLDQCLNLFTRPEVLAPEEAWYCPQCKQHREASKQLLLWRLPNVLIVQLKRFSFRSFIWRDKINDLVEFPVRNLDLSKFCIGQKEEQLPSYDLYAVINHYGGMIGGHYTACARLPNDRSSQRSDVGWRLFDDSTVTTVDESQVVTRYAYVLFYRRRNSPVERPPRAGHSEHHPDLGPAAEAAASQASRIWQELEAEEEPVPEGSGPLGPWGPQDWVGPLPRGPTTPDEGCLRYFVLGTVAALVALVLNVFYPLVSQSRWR
Outline: (§1)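 HEK293T lysate in Tris/CHAPS/IGEPAL buffer with protease inhibitors (495 µg per sample) was given fragment at 200 µM or vehicle for 3 h, in triplicate. It then received Biotin-Ahx-Ub-VS at 0.5 µM final for 1 h. Labelled DUBs were NeutrAvidin-enriched, digested with LysC and trypsin, and run by diaPASEF LC-MS/MS. Values are average log2 fragment/vehicle ratios by unpaired t-test on global-median-normalised Spectronaut quantities of proteins with ≥2 unique peptides.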

USP22 = target: T2, USP22 (UniProt Q9UPT9)
T2 sequence (whole entry): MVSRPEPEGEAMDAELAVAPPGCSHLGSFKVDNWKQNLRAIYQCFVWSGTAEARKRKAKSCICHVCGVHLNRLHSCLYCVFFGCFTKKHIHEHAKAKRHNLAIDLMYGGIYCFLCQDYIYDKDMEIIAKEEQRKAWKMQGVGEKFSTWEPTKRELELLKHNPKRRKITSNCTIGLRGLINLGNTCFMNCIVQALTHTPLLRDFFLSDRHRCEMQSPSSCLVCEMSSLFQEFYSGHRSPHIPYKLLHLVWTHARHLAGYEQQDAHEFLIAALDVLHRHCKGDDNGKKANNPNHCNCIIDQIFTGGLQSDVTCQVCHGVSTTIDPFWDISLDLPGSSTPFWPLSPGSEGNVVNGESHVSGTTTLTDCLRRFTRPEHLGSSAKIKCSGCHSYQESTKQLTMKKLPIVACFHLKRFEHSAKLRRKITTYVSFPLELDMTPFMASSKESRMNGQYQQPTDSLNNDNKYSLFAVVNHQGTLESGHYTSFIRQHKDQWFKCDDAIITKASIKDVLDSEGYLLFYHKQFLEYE
Outline: as §1

USP24 = USP24 (UniProt Q9UPU5)
USP24, sequence (Q9UPU5 whole entry): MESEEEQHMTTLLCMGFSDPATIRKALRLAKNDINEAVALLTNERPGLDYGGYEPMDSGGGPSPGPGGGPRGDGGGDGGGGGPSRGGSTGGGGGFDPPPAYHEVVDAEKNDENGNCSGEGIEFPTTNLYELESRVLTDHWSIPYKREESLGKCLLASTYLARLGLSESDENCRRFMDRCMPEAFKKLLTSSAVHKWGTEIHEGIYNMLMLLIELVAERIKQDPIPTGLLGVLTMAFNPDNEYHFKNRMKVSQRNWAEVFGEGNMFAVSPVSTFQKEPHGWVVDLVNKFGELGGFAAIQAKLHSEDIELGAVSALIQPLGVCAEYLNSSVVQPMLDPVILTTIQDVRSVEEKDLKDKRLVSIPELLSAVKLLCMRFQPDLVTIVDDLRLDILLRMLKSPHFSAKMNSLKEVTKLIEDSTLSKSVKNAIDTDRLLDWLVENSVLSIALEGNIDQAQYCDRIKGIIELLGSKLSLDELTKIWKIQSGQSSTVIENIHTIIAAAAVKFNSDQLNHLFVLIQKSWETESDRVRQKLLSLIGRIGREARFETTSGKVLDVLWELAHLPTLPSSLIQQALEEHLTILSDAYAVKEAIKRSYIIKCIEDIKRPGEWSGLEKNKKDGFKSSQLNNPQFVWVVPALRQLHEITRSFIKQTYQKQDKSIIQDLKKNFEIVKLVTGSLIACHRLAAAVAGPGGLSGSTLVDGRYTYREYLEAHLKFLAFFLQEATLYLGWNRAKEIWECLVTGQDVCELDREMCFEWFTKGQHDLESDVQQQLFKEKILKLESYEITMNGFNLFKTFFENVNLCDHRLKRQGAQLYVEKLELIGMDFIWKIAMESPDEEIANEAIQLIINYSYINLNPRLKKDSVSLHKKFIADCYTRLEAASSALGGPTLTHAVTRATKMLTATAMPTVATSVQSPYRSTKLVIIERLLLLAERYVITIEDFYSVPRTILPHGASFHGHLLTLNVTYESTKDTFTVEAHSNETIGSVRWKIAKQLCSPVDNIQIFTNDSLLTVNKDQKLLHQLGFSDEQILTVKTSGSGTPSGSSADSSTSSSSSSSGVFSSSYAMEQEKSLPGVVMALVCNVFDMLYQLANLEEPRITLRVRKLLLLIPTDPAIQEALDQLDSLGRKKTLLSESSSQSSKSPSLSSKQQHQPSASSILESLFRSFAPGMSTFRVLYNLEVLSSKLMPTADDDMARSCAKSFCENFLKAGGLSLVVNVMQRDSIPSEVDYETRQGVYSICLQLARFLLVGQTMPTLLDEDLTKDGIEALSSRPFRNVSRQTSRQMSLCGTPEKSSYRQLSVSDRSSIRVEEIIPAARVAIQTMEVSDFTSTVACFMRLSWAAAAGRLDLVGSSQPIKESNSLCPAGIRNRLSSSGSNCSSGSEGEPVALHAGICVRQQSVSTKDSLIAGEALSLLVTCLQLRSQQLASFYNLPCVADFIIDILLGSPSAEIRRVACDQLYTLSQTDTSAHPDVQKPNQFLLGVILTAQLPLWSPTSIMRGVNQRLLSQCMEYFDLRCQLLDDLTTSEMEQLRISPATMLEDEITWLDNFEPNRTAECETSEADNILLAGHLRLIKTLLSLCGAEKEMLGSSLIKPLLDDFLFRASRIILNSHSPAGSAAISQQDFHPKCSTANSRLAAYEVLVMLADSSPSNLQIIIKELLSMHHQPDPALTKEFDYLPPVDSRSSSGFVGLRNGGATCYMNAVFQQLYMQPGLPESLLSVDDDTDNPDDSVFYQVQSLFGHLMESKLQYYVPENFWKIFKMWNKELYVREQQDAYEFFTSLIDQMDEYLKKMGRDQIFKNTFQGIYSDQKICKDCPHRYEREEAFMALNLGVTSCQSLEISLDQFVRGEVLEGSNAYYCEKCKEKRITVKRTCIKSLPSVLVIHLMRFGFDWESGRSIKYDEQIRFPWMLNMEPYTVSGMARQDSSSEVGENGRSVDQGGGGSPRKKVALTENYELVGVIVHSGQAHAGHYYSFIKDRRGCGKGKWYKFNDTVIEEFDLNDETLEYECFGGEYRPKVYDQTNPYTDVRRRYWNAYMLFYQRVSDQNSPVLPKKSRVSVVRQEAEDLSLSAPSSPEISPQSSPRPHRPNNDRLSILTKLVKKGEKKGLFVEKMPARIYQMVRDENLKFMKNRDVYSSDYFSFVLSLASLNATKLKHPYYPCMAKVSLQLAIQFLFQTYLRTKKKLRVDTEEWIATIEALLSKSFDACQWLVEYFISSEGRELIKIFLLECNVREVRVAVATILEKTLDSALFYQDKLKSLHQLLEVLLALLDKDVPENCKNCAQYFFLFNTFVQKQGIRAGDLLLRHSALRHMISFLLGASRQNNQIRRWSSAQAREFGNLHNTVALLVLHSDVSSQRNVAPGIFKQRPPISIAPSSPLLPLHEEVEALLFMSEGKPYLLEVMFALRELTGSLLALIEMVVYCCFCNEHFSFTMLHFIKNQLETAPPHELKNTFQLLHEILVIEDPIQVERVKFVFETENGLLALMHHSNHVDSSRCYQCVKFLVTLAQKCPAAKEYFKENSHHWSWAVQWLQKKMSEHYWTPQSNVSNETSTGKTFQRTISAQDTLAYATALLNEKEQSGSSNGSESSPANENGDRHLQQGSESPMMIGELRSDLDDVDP
Outline: as §1

USP25 = target: T3, USP25 (UniProt Q9UHP3)
T3 sequence (whole entry): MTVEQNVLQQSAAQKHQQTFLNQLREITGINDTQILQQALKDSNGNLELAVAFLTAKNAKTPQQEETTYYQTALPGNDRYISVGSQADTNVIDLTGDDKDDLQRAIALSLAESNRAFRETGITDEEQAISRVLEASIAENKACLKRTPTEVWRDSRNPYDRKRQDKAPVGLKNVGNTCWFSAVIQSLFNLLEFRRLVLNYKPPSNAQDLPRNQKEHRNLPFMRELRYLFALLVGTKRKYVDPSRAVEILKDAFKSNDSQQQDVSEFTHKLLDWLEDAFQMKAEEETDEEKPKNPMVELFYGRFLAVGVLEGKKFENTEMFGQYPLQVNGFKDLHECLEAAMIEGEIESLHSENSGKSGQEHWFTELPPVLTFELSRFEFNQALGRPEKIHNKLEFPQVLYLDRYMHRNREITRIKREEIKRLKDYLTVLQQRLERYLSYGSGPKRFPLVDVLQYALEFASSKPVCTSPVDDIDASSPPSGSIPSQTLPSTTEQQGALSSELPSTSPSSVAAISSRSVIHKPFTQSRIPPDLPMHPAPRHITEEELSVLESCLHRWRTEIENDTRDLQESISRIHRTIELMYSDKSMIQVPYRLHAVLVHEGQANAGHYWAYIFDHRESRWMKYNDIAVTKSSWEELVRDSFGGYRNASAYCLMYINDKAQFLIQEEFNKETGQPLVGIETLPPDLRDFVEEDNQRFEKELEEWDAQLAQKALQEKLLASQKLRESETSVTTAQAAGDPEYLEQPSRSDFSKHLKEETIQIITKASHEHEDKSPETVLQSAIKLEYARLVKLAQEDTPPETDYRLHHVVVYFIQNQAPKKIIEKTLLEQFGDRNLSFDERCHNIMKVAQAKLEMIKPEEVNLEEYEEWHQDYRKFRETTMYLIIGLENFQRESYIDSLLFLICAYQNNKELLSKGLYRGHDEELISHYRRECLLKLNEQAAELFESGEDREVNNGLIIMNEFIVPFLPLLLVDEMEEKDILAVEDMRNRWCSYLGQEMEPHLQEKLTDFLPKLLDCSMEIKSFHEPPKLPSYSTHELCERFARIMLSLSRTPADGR
Outline: as §1

USP28 = target: T4, USP28 (UniProt Q96RU2)
T4 sequence (whole entry): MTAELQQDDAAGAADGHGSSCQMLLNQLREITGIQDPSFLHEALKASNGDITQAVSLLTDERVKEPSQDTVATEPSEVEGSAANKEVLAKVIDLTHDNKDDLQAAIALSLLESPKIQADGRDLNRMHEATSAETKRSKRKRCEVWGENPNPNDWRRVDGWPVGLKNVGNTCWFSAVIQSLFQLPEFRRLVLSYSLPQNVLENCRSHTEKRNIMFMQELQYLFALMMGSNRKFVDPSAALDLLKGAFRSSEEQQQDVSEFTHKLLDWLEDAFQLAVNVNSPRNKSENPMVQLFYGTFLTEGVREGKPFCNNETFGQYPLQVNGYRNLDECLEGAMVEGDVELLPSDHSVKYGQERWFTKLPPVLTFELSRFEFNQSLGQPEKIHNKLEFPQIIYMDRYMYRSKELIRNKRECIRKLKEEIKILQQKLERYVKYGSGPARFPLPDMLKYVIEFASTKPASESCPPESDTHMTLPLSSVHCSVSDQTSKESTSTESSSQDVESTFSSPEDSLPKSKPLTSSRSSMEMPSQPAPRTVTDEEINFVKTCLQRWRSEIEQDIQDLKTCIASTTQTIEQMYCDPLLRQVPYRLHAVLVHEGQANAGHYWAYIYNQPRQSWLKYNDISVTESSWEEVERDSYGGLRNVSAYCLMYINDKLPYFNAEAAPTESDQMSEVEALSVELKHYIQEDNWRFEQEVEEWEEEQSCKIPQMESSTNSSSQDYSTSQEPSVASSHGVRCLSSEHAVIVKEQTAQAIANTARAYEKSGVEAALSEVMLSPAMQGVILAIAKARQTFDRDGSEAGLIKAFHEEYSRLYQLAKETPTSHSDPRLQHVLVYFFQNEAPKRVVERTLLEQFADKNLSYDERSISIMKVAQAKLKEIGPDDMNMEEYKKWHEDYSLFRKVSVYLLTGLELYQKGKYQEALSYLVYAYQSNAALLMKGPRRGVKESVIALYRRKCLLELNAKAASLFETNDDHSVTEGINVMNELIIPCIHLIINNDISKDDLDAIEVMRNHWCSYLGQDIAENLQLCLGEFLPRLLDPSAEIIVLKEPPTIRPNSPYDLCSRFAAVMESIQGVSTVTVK
Outline: as §1

Measured: log2 ratio of Biotin-Ahx-Ub-VS probe labelling

Cc1ccc(C(=O)NCCNC(=O)CCl)cc1
inactive: USP19 -0.26 | USP22 -0.00216 | USP24 -0.352 | USP25 -0.498 | USP28 -0.493
